Screening results: PubChem BioAssay, several laboratories
Ba/F3 V617F tox = loss of viability in JAK2V617F-driven Ba/F3 cells. Ba/F3 EpoR-JAK2V617F viability, ATP luminescence. inhibition, % at 5.6 µM. hit rate 1.1% among 220,000;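 active = inhibition above the campaign mean plus 3 SD over all tested compounds, cut at about 24% in these data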;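 also: cytokine-independent growth of Ba/F3 cells driven by EpoR plus mutant JAK2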
IEC-6 cytotox = kills IEC-6 intestinal cells in KLF5 counter-screen. inhibition, % at 5 µM. IEC-6 cytotoxicity, luminescence viability. hit rate 0.78% among 290,000
APP 5UTR inh = APP translation inhibition; SH-SY5Y APP 5'UTR-luciferase reporter, luminescence; inhibition, % at 2 µM; hit rate 0.82% among 190,000; AID 1285;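 active = inhibition above a set limit, derived from the sample mean plus 3 SD, cut at about 45% in these data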
BaF3 tox = parental Ba/F3 viability inhibition as JAK2V617F counter-screen; hit rate 1.1% among 220,000; CellTiter-Glo ATP luminescence; inhibition, % at 5.6 µM; AID 1486;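 active = inhibition above a per-campaign cutoff, the mean inhibition of all tested compounds plus 3 SD, cut at about 27% in these data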
KLF5 inh = kruppel-like factor 5 inhibition; hit rate 0.23% among 290,000; inhibition, % at 5 µM; DLD-1 KLF5 promoter-luciferase reporter, luminescence;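 active = inhibition above a per-plate limit of that plate's mean compound inhibition plus 3 SD, cut at about 60% in these data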;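 also: higher means less KLF5 promoter-driven luciferase light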
aSyn 5UTR inh = MLPCN primary screen, SNCA 5' untranslated region; inhibition, % (tested at 7.5 µM); alpha-synuclein 5'UTR reporter, inhibitor activity; AID 1813; hit rate 0.82% among 300,000; in the data active = inhibition above about 60%;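 also: H4 neuroglioblastoma cells stably carrying SNCA 5'UTR luciferase fusion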
IEC-6 tox confirm = confirmation of cytotoxic compounds in rat IEC-6 intestinal epithelial cells; inhibition, % at 5 µM; hit rate 63% among 1,900; IEC-6 rat intestinal epithelial viability, luminescence; shares compounds with IEC-6 cytotox
Of the large screens only hits and unclear results are named; the others gave an inactive call (follow-up assays come after a bar, where shown). The list is not random: actives were taken first. Their share in the collection is about 2.1%. Rule as the data show it, unless noted: active = inhibition above about 22%; inactive = the rest.

CC(=O)Oc1ccccc1C(=O)NC(C)CCc1ccccc1 (centres undefined)	none (no result: Ba/F3 V617F tox, APP 5UTR inh, BaF3 tox)
Cc1nn(-c2ccccc2)c(N)c1N=Nc1ccccc1	none
O=C(Cn1cnc2ccccc2c1=O)N1CCc2ccccc2C1	none
CC(C)Oc1ccc(CNC(=O)c2cc(S(=O)(=O)N3CCOCC3)cn2C)cc1	none (no result: Ba/F3 V617F tox, APP 5UTR inh, BaF3 tox)
Cc1ccc(Nc2cc(C)nn2-c2nc(C)cc(=O)[nH]2)cc1	Ba/F3 V617F tox 100.2, IEC-6 cytotox 100.9, APP 5UTR inh 92.1, BaF3 tox 97.9 | IEC-6 tox confirm 101.2
OCCN(CCO)CC(O)COc1ccc(Br)cc1 (centres undefined)	none (no result: APP 5UTR inh)
Cc1ccc(S(=O)(=O)N2CCC(C(=O)Nc3ccc(S(=O)(=O)N4CCCC4)cc3)CC2)cc1C	none (no result: Ba/F3 V617F tox, IEC-6 cytotox, APP 5UTR inh, BaF3 tox, KLF5 inh)
Cc1cccc(NC(=O)c2ccc([N+](=O)[O-])o2)c1C	IEC-6 cytotox 34 | IEC-6 tox confirm 23
O=C(NC(=S)NCCc1ccccc1)c1cccc(Cl)c1	none (no result: Ba/F3 V617F tox, APP 5UTR inh, BaF3 tox)
CN(CCCC(=O)Nc1ccc(Br)cc1F)S(=O)(=O)c1ccccc1	none (no result: Ba/F3 V617F tox, APP 5UTR inh, BaF3 tox)
CCOc1cc(CNc2ccc3c(c2)OCCO3)cc(Br)c1OC	Ba/F3 V617F tox 72, IEC-6 cytotox 82, APP 5UTR inh 94, BaF3 tox 73, aSyn 5UTR inh 95 | IEC-6 tox confirm 61
O=C(CN1CCN(Cc2ccccc2)CC1)N=Nc1c(O)[nH]c2ccccc12	IEC-6 cytotox 23 | IEC-6 tox confirm inactive
O=C(CC1(O)C(=O)N(C/C=C/c2ccccc2)c2ccccc21)c1ccccn1 (centres undefined)	Ba/F3 V617F tox 92.1, IEC-6 cytotox 89.4, APP 5UTR inh 56.8, BaF3 tox 93.3 | IEC-6 tox confirm 32.5
COc1ccc(C(=O)C2CCN(C(=S)NCCc3ccc(OC)c(OC)c3)CC2)cc1	none
CCOC(=O)C1CCN(C(=O)c2ccc3nc(-c4ccc(OC)cc4)c(-c4ccc(OC)cc4)nc3c2)CC1	none (no result: Ba/F3 V617F tox, APP 5UTR inh, BaF3 tox)
CC(=O)c1cccc(NS(=O)(=O)c2ccc(-c3cnc(C4CC4)o3)cc2)c1	IEC-6 cytotox 37.5 (no result: Ba/F3 V617F tox, APP 5UTR inh, BaF3 tox) | IEC-6 tox confirm 37.6
C/C(=N\NC(=O)c1n[nH]c2c1CCC2)c1ccco1	Ba/F3 V617F tox 83.4, IEC-6 cytotox 78.6, BaF3 tox 86.2 (no result: APP 5UTR inh) | IEC-6 tox confirm inactive
CC1CCc2c(C(=O)Nc3cccc(-c4nn[nH]n4)c3)csc2C1 (centres undefined)	IEC-6 cytotox 41.8 (no result: Ba/F3 V617F tox, APP 5UTR inh, BaF3 tox) | IEC-6 tox confirm inactive
Cc1cccc(C)c1NC(=O)CN1C(=O)CCSc2ccc(S(=O)(=O)N3CCCC3)cc21	none (no result: Ba/F3 V617F tox, APP 5UTR inh, BaF3 tox)
N#Cc1c(NC(=O)c2ccc([N+](=O)[O-])o2)sc2c1CCC2	IEC-6 cytotox 39 (no result: Ba/F3 V617F tox, APP 5UTR inh, BaF3 tox) | IEC-6 tox confirm inactive
Cc1cc(C)cc(NS(=O)(=O)c2ccc(-c3cnc(C4CC4)o3)cc2)c1	IEC-6 cytotox 87.2, aSyn 5UTR inh 93.4 (no result: Ba/F3 V617F tox, APP 5UTR inh, BaF3 tox) | IEC-6 tox confirm 50.7
CC(C)CC(=O)NC(=S)NNC(=O)c1ccc([N+](=O)[O-])cc1	none
O=C(Nc1cccc2ccccc12)c1ccc([N+](=O)[O-])o1	IEC-6 cytotox 96 (no result: Ba/F3 V617F tox, APP 5UTR inh, BaF3 tox) | IEC-6 tox confirm 22
Cc1cccc(OCC(=O)NCC(=O)N/N=C/c2cc(Br)cc(Br)c2O)c1	IEC-6 cytotox 30 (no result: Ba/F3 V617F tox, APP 5UTR inh, BaF3 tox) | IEC-6 tox confirm inactive
FC(F)(F)c1cccc(-n2cc(-c3ccccc3)[nH]c2=S)c1	none (no result: Ba/F3 V617F tox, APP 5UTR inh, BaF3 tox)
COc1ccc(C(=O)c2ccc(OC)cc2OC)cc1	IEC-6 cytotox 25 (no result: APP 5UTR inh) | IEC-6 tox confirm inactive
O=C(N/N=C/c1c(Cl)cccc1Cl)c1n[nH]c2c1CCCC2	none
Cc1ccc(-c2csc(NC(=O)c3ccc([N+](=O)[O-])o3)n2)cc1	IEC-6 cytotox 100 (no result: Ba/F3 V617F tox, APP 5UTR inh, BaF3 tox) | IEC-6 tox confirm 42
O=C(Nc1ccc(S(=O)(=O)N2CCCCCC2)cc1)c1[nH]ncc1[N+](=O)[O-]	IEC-6 cytotox 29, aSyn 5UTR inh 86 (no result: Ba/F3 V617F tox, APP 5UTR inh, BaF3 tox) | IEC-6 tox confirm inactive
N#Cc1ccc(S(=O)(=O)NC2CC2)cc1	none (no result: Ba/F3 V617F tox, APP 5UTR inh, BaF3 tox)
Cc1ccccc1N1CC(O)(c2cccs2)[N+]2=C1CCCC2 (centres undefined)	none (no result: aSyn 5UTR inh)
Nc1ncnc(N)c1N=Nc1ccccc1	IEC-6 cytotox 36, aSyn 5UTR inh 112 (no result: Ba/F3 V617F tox, APP 5UTR inh, BaF3 tox) | IEC-6 tox confirm inactive
CCN1C(=NCC(C)C)N[C@@H](c2cccc(F)c2)C(C(=O)OC)=C1C	none (no result: Ba/F3 V617F tox, APP 5UTR inh, BaF3 tox)
Cc1ccc(N/N=C(\Cc2nc3ccccc3[nH]2)c2ccccc2)cc1	IEC-6 cytotox 55, APP 5UTR inh 92 (no result: aSyn 5UTR inh) | IEC-6 tox confirm 61
O=C1/C(=C/c2ccncc2)Cc2ccccc21	none (no result: Ba/F3 V617F tox, IEC-6 cytotox, APP 5UTR inh, BaF3 tox, KLF5 inh)
O=C(NCCCN1CCOCC1)c1ccc(/C=C2\Oc3ccccc3N(Cc3ccccc3F)C2=O)cc1	none (no result: Ba/F3 V617F tox, APP 5UTR inh, BaF3 tox)
COc1ccc(N(CC(=O)Nc2ccccc2OC)S(=O)(=O)c2ccc(NC(C)=O)cc2)cc1	IEC-6 cytotox 38 (no result: Ba/F3 V617F tox, APP 5UTR inh, BaF3 tox) | IEC-6 tox confirm 32
